# Measured values taken from the supplement of paper PMC4683952.
# Structures can show the parent of a compound that is named as a salt. The campaign covered roughly 1,200 compounds. About 50 (4%) showed activity. Cut-off read from the data, not from the text of the source: all actives reach 1.3 or more but so do some inactives. The entries come from a sample that favours actives as a whole.
# Tested on: Lgr5 (MarsCy1-Lgr5-EGFP, U2OS)
# Test: cell-surface Lgr5 expression (SCi1 fluorescence, background-subtracted) relative to WT DMSO (fold of DMSO control); higher = more Lgr5 at the plasma membrane, active = hit call of the paper
# Conditions: U2OS MarsCy1-Lgr5-EGFP stable; treatment time: overnight; 16 µM; library: Johns Hopkins Clinical Compound Library
row,SMILES,cell-surface Lgr5 expression
1,COC(=O)c1ccc(O)c2nc3c(C=O)c(O)cc(O)c3nc12 [Lomofungin],0.884 (inactive)
2,COc1ccnc(C[S+]([O-])c2nc3cc(OC(F)F)ccc3[nH]2)c1OC (centres undefined) [Pantoprazole],1.01 (inactive)
3,OC(CCCN1CCC(O)(c2ccc(Cl)cc2)CC1)c1ccc(F)cc1 (centres undefined) [Haloperidol metabolite II],1.18 (inactive)
4,CCCCCCCCCCCCCCc1ccc(S(=O)(=O)O)cc1.OCl [Oxychlorosene],0.635 (inactive)
5,C[C@H]1C[C@H]2[C@@H]3CCC4=CC(=O)C=C[C@]4(C)[C@@]3(Cl)[C@@H](O)C[C@]2(C)[C@@]1(O)C(=O)CO [Beclomethasone],1.36 (active)
6,C[C@@H]1C[C@H]2[C@@H]3CCC4=CC(=O)C=C[C@]4(C)[C@@]3(F)[C@@H](O)C[C@]2(C)[C@H]1C(=O)CO,1.41 (inactive)
7,C[C@@H]1C[C@H]2[C@@H]3CCC4=CC(=O)C=C[C@]4(C)[C@@]3(F)[C@@H](O)C[C@]2(C)[C@@]1(O)C(=O)COP(=O)(O)O,1.26 (inactive)
8,CC(=O)OCC(=O)[C@@]1(O)[C@@H](C)C[C@H]2[C@@H]3CCC4=CC(=O)C=C[C@]4(C)[C@@]3(F)[C@@H](O)C[C@@]21C [Betamethasone 21-acetate],1.53 (active)
9,CC(=O)OCC(=O)[C@@]1(O)[C@@H](C)C[C@H]2[C@@H]3CCC4=CC(=O)C=C[C@]4(C)[C@@]3(F)[C@@H](O)C[C@@]21C,1.59 (active)
10,C[C@H]1C[C@H]2[C@@H]3CCC4=CC(=O)C=C[C@]4(C)[C@@]3(F)[C@@H](O)C[C@]2(C)[C@@]1(O)C(=O)COP(=O)(O)O [Betamethasone sodium phosphate],1.35 (active)
11,C[C@H]1C[C@H]2[C@@H]3CCC4=CC(=O)C=C[C@]4(C)[C@@]3(F)[C@@H](O)C[C@]2(C)[C@@]1(O)C(=O)CO,1.45 (active)
12,O=P([O-])([O-])O.[K+].[K+] [Potassium phosphate dibasic],1.09 (inactive)
13,O.O.O.O.O.O.[Br-].[Br-].[Sr+2] [Strontium bromide hexahydrate],0.469 (inactive)
14,"Nc1ccc2cc3ccc(N)cc3nc2c1 [Proflavine hemisulfate salt hydrate, powder]",1.06 (inactive)
15,CCCCCCCCCCCCCCCCCC(=O)[O-].CCCCCCCCCCCCCCCCCC(=O)[O-].[Zn+2] [Zinc stearate],0.658 (inactive)
16,C=CC[N+]1([C@H]2C[C@H]3[C@@H]4CC[C@H]5C[C@H](O)[C@@H](N6CCOCC6)C[C@]5(C)[C@H]4CC[C@]3(C)[C@H]2OC(C)=O)CCCC1 [Rocuronium bromide (Zemuron)],1.2 (inactive)
17,CCCCC(C)(O)C/C=C/[C@H]1[C@H](O)CC(=O)[C@@H]1CCCCCCC(=O)OC (mixture of isomers) [Misoprostol],1.07 (inactive)
18,O=C(Cc1cccs1)N[C@@H]1C(=O)N2C(C(=O)O)=C(/C=C/c3ccc([N+](=O)[O-])cc3[N+](=O)[O-])CS[C@H]12 [Nitrocefin],0.867 (inactive)
19,CCOC(C)OCC [Acetal],1.06 (inactive)
20,C=C1C[C@H]2[C@@H]3C=C(C)C4=CC(=O)CC[C@]4(C)[C@H]3CC[C@]2(C)[C@@]1(OC(C)=O)C(C)=O [Melengestrol acetate],1.58 (active)

row,SMILES,cell-surface Lgr5 expression
1,CC(=O)O[C@]1(C(C)=O)CC[C@H]2[C@@H]3C=C(Cl)C4=CC(=O)CC[C@]4(C)[C@H]3CC[C@@]21C [Chlormadinone acetate],1.09 (inactive)
2,CC(=O)O[C@]1(C(C)=O)CC[C@H]2[C@@H]3C=C(C)C4=CC(=O)CC[C@]4(C)[C@H]3CC[C@@]21C [Megestrol Acetate],1.29 (inactive)
3,CO[C@H]1C=CO[C@@]2(C)Oc3c(C)c(O)c4c(O)c(c(C=O)c(O)c4c3C2=O)NC(=O)C(C)=CC=C[C@H](C)[C@H](O)[C@@H](C)[C@@H](O)[C@@H](C)[C@H](OC(C)=O)[C@@H]1C [3-formyl Rifamycin],1.12 (inactive)
4,O=C([O-])[O-].[Ca+2] [Calcium carbonate],0.936 (inactive)
5,COC(=O)Nc1nc2cc([S+]([O-])c3ccccc3)ccc2[nH]1 (centres undefined) [Oxfendazole],1.18 (inactive)
6,O=[N+]([O-])c1ccc(O)cc1 [4-Nitrophenol],1.17 (inactive)
7,[Na+].[OH-] [Sodium hydroxide],0.75 (inactive)
8,COc1ccc2cc(CCC(C)=O)ccc2c1 [Nabumetone],1.32 (active)
9,COc1ccc2cc([C@H](C)C(=O)O)ccc2c1 [Naproxen (s-6-methoxy methyl 2-naphthalene acetic acid)],0.783 (inactive)
10,COc1ccc2cc([C@H](C)C(=O)O)ccc2c1 [Naproxen sodium],1.03 (inactive)
11,"COc1ccc(C(=O)c2ccccc2O)c(O)c1 [Dioxybenzone (2,2'-Dihydroxy-4-methoxybenzophenone)]",0.985 (inactive)
12,O=C([O-])C[NH+](CC(=O)[O-])CC(=O)[O-].O=C([O-])C[NH+](CC(=O)[O-])CC(=O)[O-].O=C([O-])C[NH+](CC(=O)[O-])CC(=O)[O-].[Na+].[Na+].[Na+].[Na+].[Na+].[Na+].[Na+].[O]=[Bi][O]C(=O)C[NH+](CC(=O)[O-])CC(=O)[O-] [Bismuth Sodium Triglycollamate (Nitrilotriacetic acid)],1.08 (inactive)
13,COc1ccc2[nH]c([S+]([O-])Cc3ncc(C)c(OC)c3C)nc2n1 (centres undefined) [Tenatoprazole],1.17 (inactive)
14,[I-].[Na+] [Sodium iodide],1.13 (inactive)
15,"C[C@@H](C1=C(CCN(C)C)Cc2ccccc21)c1ccccn1 [Dimethindene (S, +) maleate]",1.32 (inactive)
16,CCCCCCCCCCCCN [Dodecylamine],0.823 (inactive)
17,CCCCCCCCCCCC[N+](C)(C)Cc1ccccc1,0.391 (inactive)
18,C[N+](C)(CCOc1ccccc1)Cc1ccccc1.O=C([O-])c1cc2ccccc2cc1O [Bephenium hydroxy-naphthoate],1.05 (inactive)
19,Cc1cc(C(C)(C)CC(C)(C)C)ccc1OCCOCC[N+](C)(C)Cc1ccccc1 [Methylbenzethonium chloride],1.67 (active)
